Assay results taken from PubChem BioAssay (NCATS).
Results filed as inconclusive are left out. Entries that show only a call come without a potency. The source made the active and inactive calls. Calls come from the whole dose curve; as a rule, active = well fitted cell-killing curve with a large enough effect; inconclusive = small, poorly fitted or top-dose-only effect; inactive = no such curve, though single readings can be large or run the other way.

assay: qHTS of pediatric cancer cell lines to identify multiple opportunities for drug repurposing: Primary screen for Rh30 cells (AID 1347107); conditions: Rh30 rhabdomyosarcoma viability, CellTiter-Glo luminescence, 48 h; series mostly up to 46 µM; note: nearly all actives have a fitted effect of over 75% in size
Description: Drug repurposing or repositioning has been offered as a strategy for drug development in oncology programs. This approach has special potential for childhood cancers and other rare or orphan diseases, where the expected return on new drug development has been a disincentive to pharmaceuticals.
In this project we exploit the poly-pharmacology of drugs to discover new indications via phenotypic screening of a panel of 19 well-characterized cell lines derived from solid tumors seen in children and adolescents. The goal is to identify approved drugs with previously unrecognized anticancer properties that has the potential to reveal new mechanisms and biological processes involved in carcinogenesis or drug resistance. We employed a titration-based paradigm (quantitative high-throughput screening or qHTS), where all compounds were tested at multiple concentrations for their effect on cell viability. Concentration-response curves (CRCs) were derived directly from the primary screen, and both potency and efficacy values were used to identify compounds with robust bioactivity profiles. We screened the NIH Chemical Genomics Center (NCGC) Pharmaceutical Collection (NPC) and Mechanism Interrogation Plate (MIPE) small molecule collections of approved and investigational compounds against these cell lines; and measured metabolically active cells after 48 hours of compound treatment as a proxy for cell viability.
Assay Submitter: Nathalia J. Martinez, National Center for Advancing Translational Sciences, National Institutes of Health, Rockville, MD, USA; email: natalia.martinez@nih.gov
[1] Shen, M et al. Quantitative high-throughput phenotypic screening of pediatric cancer cell lines identifies multiple opportunities for drug repurposing. Oncotarget 2017 Dec 19;9(4):4758-4772. PMID 29435139.
The cells were obtained from University of North Carolina (UNC), Pediatric Preclinical Testing Program (PPT), and Coriell Institute (CI).
qHTS cell viability assay:
Cells were assayed in growth media at a density of 500-1,000 cells/well. Five microliters of cells were dispensed into 1,536-well, white, solid-bottom, TC-treated plates (Greiner Bio One) using a multidrop dispenser and incubated at 37 degrees C, 5% CO2, under a humidified atmosphere for 5 hours. Twenty-three nanoliters of compounds and controls (neutral control DMSO or positive control bortezomib at final concentration of 2.3 µM) were subsequently transferred by Kalypsys pintool. For primary screens, the MIPE collection was tested at 11-point dilutions (final concentrations range from 0.78 nM to 46 µM) and the NPC collection at 8-point dilutions (final concentrations range from 0.59 nM to 46 µM). Compounds tested in follow-up screens were assayed at 11-point dilutions. Cells were incubated for 48 hours, followed by addition of 3 µL of CellTiter-Glo (Promega). After a 15 min incubation at room temperature, samples were analyzed for luminescence intensity using a ViewLux High-throughput CCD imager equipped with clear filters.

Row | SMILES | Potency
1 | C=CCOc1cc(Cl)ccc1C(=O)NCCN(CC)CC | inactive
2 | CC(=O)N(CC(O)CO)c1c(I)c(C(=O)NCCO)c(I)c(C(=O)NCC(O)CO)c1I (stereo not given) | inactive
3 | CCCCC(=O)OCC(=O)[C@H]1[C@H](C)C[C@H]2[C@@H]3C[C@H](F)C4=CC(=O)C=C[C@]4(C)[C@@]3(F)[C@@H](O)C[C@@]21C | inactive
4 | Cc1ccc2ccc(Cl)cc2n1 | inactive
5 | Cc1cnc(NS(=O)(=O)c2ccc(N)cc2)nc1 | inactive
6 | Cc1cc(C(C)(C)C)c(O)c(C(C)(C)C)c1 | inactive
7 | CN=C(N)NC(=O)Nc1c(C)cccc1C | inactive
8 | CCOc1ncc(F)c(=O)[nH]1 | inactive
9 | Cc1c(C)c2c(c(C)c1OC(=O)CCC(=O)OCCO)CC[C@@](C)(CCC[C@H](C)CCC[C@H](C)CCCC(C)C)O2 | inactive
10 | CCOC(=O)N1CCC(n2c(=O)[nH]c3cc(Cl)ccc32)CC1 | inactive
11 | O=C(c1cc(O)c(O)c(O)c1)c1ccc(O)c(O)c1O | inactive
12 | CC[N+]1(CC)CCC(=C(c2ccccc2)c2ccccc2)C1C (stereo not given) | inactive
13 | CCCC(=O)O[C@]1(C(=O)CCl)[C@@H](C)C[C@H]2[C@@H]3CCC4=CC(=O)C=C[C@]4(C)[C@@]3(F)C(=O)C[C@@]21C | inactive
14 | CCCc1ccc(OCC(=O)N2CCN(C(=O)COc3ccc(CCC)cc3OC)CC2)c(OC)c1 | inactive
15 | Cc1ccccc1N1CCN(CCc2nnc3n2CCCC3)CC1 | inactive
16 | COc1ccc(-n2nc(CCC(=O)N(C)O)cc2-c2ccc(Cl)cc2)cc1 | inactive
17 | CC(=O)O[C@@H]1CC2C3CCc4cc(OC(=O)c5ccccc5)ccc4C3CCC2(C)[C@H]1OC(C)=O (stereo not given in full) | inactive
18 | CCO[C@H](Cc1ccc(OCCc2ccc(OS(C)(=O)=O)cc2)cc1)C(=O)O | inactive
19 | C[C@]12CCC(=O)C=C1CC[C@@H]1[C@@H]2[C@@H](O)C[C@@]2(C)[C@H]1CC[C@]2(O)C(=O)COC(=O)CCC(=O)O | inactive
20 | CCOC(=O)NNc1ccc(N(CC)CC(C)O)nn1 (stereo not given) | inactive

Row | SMILES | Potency
21 | N#C/C(=C1/SC[C@@H](c2ccc(Cl)cc2Cl)S1)n1ccnc1 | inactive
22 | Oc1ccccc1-c1nnco1 | inactive
23 | C#CC(C)(CC)OC(=O)c1ccccc1C(=O)O (stereo not given) | inactive
24 | Fc1ccc(C(c2ccc(F)cc2)N2CCNCC2)cc1 | inactive
25 | OCc1c[nH]c2ccccc12 | inactive
26 | C[N+]1(CC2COC(c3ccccc3)(c3ccccc3)O2)CCCCC1 (stereo not given) | inactive
27 | O=C(CCC1CCN(Cc2ccccc2)CC1)c1ccc2c(c1)NCCCC2 | inactive
28 | Cn1c(=O)c2c(ncn2CC(=O)O)n(C)c1=O | inactive
29 | CO/N=C(/C(=O)N[C@@H]1C(=O)N2C(C(=O)OCOC(=O)C(C)(C)C)=C(C)CS[C@H]12)c1csc(N)n1 | inactive
30 | O=C1NCCN1CCN1CCC(c2cn(-c3ccc(F)cc3)c3ccc(Cl)cc23)CC1 | inactive
31 | Nc1c(NC/C=C\COc2cc(CN3CCCCC3)ccn2)c(=O)c1=O | inactive
32 | CCN(CC)C(=O)C1CN2CCc3cc(OC)c(OC)cc3C2CC1OC(C)=O (stereo not given) | inactive
33 | O=C(OCC1(COC(=O)c2cccnc2)CCCC(COC(=O)c2cccnc2)(COC(=O)c2cccnc2)C1O)c1cccnc1 | inactive
34 | COC(=O)C1=C(C)NC(C)=C(C(=O)OCCc2ccc(N3CCN(C(c4ccccc4)c4ccccc4)CC3)cc2)C1c1cccc([N+](=O)[O-])c1 (stereo not given) | inactive
35 | CN1C(=O)CC(C)(c2ccccc2)C1=O (stereo not given) | inactive
36 | O=C(O)CCC(=O)OC[C@@H](NC(=O)C(Cl)Cl)[C@H](O)c1ccc([N+](=O)[O-])cc1 | inactive
37 | C[N+](C)(CCOc1ccccc1)Cc1cccs1 | inactive
38 | Cc1ccccc1C(=O)N1CC/C(=N\OS(=O)(=O)O)c2ccc(Cl)cc21 | inactive
39 | CO/N=C(/C(=O)N[C@@H]1C(=O)N2C(C(=O)O)=C(Cn3nnc(C)n3)CS[C@H]12)c1csc(N)n1 | inactive
40 | COc1cc2nc(Cl)nc(N)c2cc1OC | inactive
